A selection: hits, their analogues and other compounds. The true share with any hit is near 3.9%.
Eya2 inh – qHTS Assay for Inhibitors of the Phosphatase Activity of Eya2. recombinant Eya2, OMFP fluorescence dephosphorylation (OMFP is methylfluorescein phosphate). Potency, µM (doses to about 76.9 µM), for the others: at the highest dose activity, negative = inhibition, actives largely listed as inhibitors. hit rate 0.006% among 330,000. AID 488837, 2010; further: potency means the concentration at half of the fitted maximal effect; on the % scale 0 is the no-effect control and ±100 the full control effect
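Eya2 protein (added as 0.2 uM solution) was preincubated with compound for 10 min at ambient temperature in 50 mM HEPES pH 7.5, 50 mM NaCl, 5 uM MgCl2, 0.05% BSA, 1 mM DTT. OMFP (added at 50 uM) then reacted 10 min; fluorescence read at 485/525 nm.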
GALK inh – qHTS Assay for Inhibitors of Human Galactokinase (GALK); hit rate 0.007% among 270,000; P51570; Purified GALK, Kinase-Glo residual ATP luminescence; Potency, µM (top dose mostly 57.5 µM), for the others: at the highest dose activity change, negative = inhibition, usual class: inhibitors; further: potency means the concentration at half of the fitted maximal effect; on the % scale 0 is the no-effect control and ±100 the full control effect
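Galactose (100 uM) and ATP (35 uM) were turned over by 5 nM GALK for 1 h at RT. Kinase-Glo Plus then converted the remaining ATP into a luminescent signal.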
D1 potentiator – Potentiators of Human D1 Dopamine Receptor: qHTS; HEK293 TREx D1 cells, calcium flux, dopamine EC20 potentiation; potentiation, % at 10 µM; hit rate 0.036% among 360,000; AID 504651, 2011; in the data active means potentiation above about 30%; further: 0% is about no effect
D1 antag – Antagonist of Human D 1 Dopamine Receptor: qHTS | D(1A) dopamine receptor (Homo sapiens), P21728 | HEK293 TREx D1 cells, calcium flux, dopamine EC80; stronger effect = lower value | activity change, negative = inhibition, % at 10 µM | hit rate 3.2% among 360,000; in the data active means activity change below about -30%; further: on the % scale 0 is the no-effect control and ±100 the full control effect
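Compound effects on dopamine-evoked calcium signalling were measured in tetracycline-induced HEK293 Trex D1 cells. Dopamine at EC80 followed a 180 s compound pre-read, and fluorescence was tracked kinetically for 180 s more.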
USP2a block – qHTS Assay for Inhibitors of Ubiquitin-specific Protease USP2a Using CHOP2 as the Reporter; Ubiquitin carboxyl-terminal hydrolase 2 (Homo sapiens), O75604; USP2 core, Ub-CHOP2 coupled fluorogenic reporter, 485/531; hit rate 0.01% among 330,000; Potency, µM (series often up to 38.3 µM), without a hit: at the highest dose activity change, negative = inhibition, actives largely listed as inhibitors;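 further: potency means the concentration at half of the fitted maximal effect; plate controls were DMSO wells for no effect and full inhibition by NEM control for full effect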
Target sequence (O75604 whole entry, looked up): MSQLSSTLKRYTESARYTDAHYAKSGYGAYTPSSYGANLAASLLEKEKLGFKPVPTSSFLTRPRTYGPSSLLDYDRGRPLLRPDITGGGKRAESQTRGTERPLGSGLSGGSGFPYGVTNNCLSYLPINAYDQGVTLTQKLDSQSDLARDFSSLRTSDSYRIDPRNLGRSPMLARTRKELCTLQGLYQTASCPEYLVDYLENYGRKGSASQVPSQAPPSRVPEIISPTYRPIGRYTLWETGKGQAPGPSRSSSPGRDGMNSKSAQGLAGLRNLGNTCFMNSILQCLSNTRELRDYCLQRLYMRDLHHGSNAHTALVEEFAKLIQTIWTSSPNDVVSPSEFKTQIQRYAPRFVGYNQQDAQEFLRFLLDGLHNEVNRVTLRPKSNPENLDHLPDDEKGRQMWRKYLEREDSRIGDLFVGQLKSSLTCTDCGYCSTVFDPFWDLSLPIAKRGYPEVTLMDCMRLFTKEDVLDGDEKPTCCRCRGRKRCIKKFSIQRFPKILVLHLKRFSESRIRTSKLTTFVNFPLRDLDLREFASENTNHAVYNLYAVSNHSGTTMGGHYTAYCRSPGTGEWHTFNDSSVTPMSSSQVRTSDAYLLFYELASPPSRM
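USP2 core (10nM final) preincubated 30min RT with compound in 20mM Tris-HCl pH 8.0, 2mM CaCl2, 2mM beta-mercaptoethanol, 0.05% CHAPS; 25nM Ub-CHOP2 plus 25nM reporter substrate added, fluorescence (Ex485/Em531) read after 60min.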
D1 agonist – Allosteric Agonists of the Human D1 Dopamine Receptor: qHTS; D(1A) dopamine receptor (Homo sapiens), P21728; HEK293 T-REx D1 cells, calcium flux, agonist mode; activation, % at 2 µM; hit rate 1% among 360,000; in the data active means activation above about 30%; further: 0% is about no effect
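Inducible HEK293 T-REx D1 cells, force-coupled to calcium signalling, were plated at 4000 cells/well with tetracycline and held overnight at 30 C. After no-wash calcium dye loading, compound-evoked calcium rise over 180 s flagged agonists.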
Starred values were filed as active, the others as inactive; u = inconclusive; x = no result shown. Unless noted, the call rests on the fitted dose curve; in most records, active means well fitted inhibition curve with a large enough effect; inconclusive means small, poorly fitted or top-dose-only effect, or effect the other way; inactive means flat fitted curve, though single readings scatter.

SMILES	Eya2 inh	GALK inh	D1 potentiator	D1 antag	USP2a block	D1 agonist
CCn1cc(/C=C(\NC(=O)c2ccccc2F)C(=O)N2CCCC2)c2ccccc21	-1.0%	3.3%	8.5	2.0	2.9%	4.3
Oc1ccc2ccccc2c1/C=N/Nc1nnc(-c2ncc[nH]2)c2ccccc12	6.5%	0.5%	-4.0	17.8	1.4%	36.2*
CCOc1ccc(NC(=O)Cn2c(=O)n(-c3ccccc3)c(=O)c3ccc(C(=O)NCc4ccc5c(c4)OCO5)cc32)cc1	x	x	-0.2	-20.8	x	2.9
CN1CCN(S(=O)(=O)c2cccc(C(=O)N(C)CC(=O)Nc3ccc(F)c(F)c3F)c2)CC1	1.2%	x	-9.1	11.2	-0.8%	179.2*
COCC1CCCCN1C(=O)c1cc(COc2ccc3ncccc3c2)on1 (stereo not drawn)	6.4%	5.7%	-1.4	-26.8	-0.4%	11.7
Clc1cccc(Nc2ncnc3c2nc2n3CCCCC2)c1	x	x	2.0	3.3	x	-0.7
CCOc1ccccc1N1CCN(C(=O)Nc2ccc(F)c(Cl)c2)CC1	5.6%	-1.4%	-1.4	-10.3	4.1%	4.7
CCCCn1c(N)c(NCC(C)C)c(=O)[nH]c1=O	-0.2%	-3.0%	0.7	-46.4*	5.9%	2.1
Cc1ccccc1-n1cnc2cc(NCc3cccs3)ccc21	8.5%	-2.9%	-10.1	-37.4*	-1.7%	5.9
COC(=O)c1ccc(OS(=O)(=O)c2ccc(NC(C)=O)cc2)cc1	-3.1%	0.1%	-8.2	-34.7*	0.7%	21.3
O=[N+]([O-])c1ccc(-c2csc(Nc3ccccc3)[n+]2Cc2ccccc2)cc1	-2.9%	-2.4%	-5.2	-40.6*	0.4%	4.8
COc1ccc(OC)c(CNC(=O)C2COc3ccccc3C2)c1 (stereo not drawn)	x	x	-0.6	3.0	x	-1.8
CC(C)CC(=O)NC(Nc1ccc([N+](=O)[O-])cc1)C(Cl)(Cl)Cl (stereo not drawn)	-0.9%	0.4%	-2.9	-40.4*	3.6%	25.0
Cc1cc2c(s1)c1cnn(Cc3ccc(-c4ccccc4)cc3)c(=O)c1n2C	x	x	-3.6	1.0	x	3.3
COc1ccc(CNC(=O)COc2cc3c(c4oc(=O)cc(C)c24)CCC(C)(C)O3)cc1OC	-11.8%	x	-5.2	-31.3*	2.8%	2.9
Cc1nc2nc[nH]n2c(=O)c1CCC(=O)Nc1ccc(F)cc1	x	x	-2.8	-4.8	x	0.3
CCN1CN(CCc2ccccc2)CNC1=S	9.3%	0.0%	-0.9	1.2	3.0%	1.5
Cc1cc2[nH]c(=O)c(=O)[nH]c2cc1S(=O)(=O)N1CCN(c2cccc(Cl)c2)CC1	-17.4%	x	0.5	-8.5	0.9%	2.7
CCOc1ccc(NC(=O)CSc2oc(-c3cccs3)nc2S(=O)(=O)c2ccc(C)cc2)cc1	x	x	-1.2	2.6	x	4.0
O=C(c1cccs1)N1CCC(c2ccccc2)C1 (stereo not drawn)	-1.7%	-0.3%	-1.0	-85.1*	-0.1%	0.4
CCN(C(=O)Cn1cnc2onc(-c3ccc(F)cc3)c2c1=O)c1ccc(OC)cc1	x	x	-2.1	-14.0	x	1.6
Cc1cccc(C)c1NC(=O)COC(=O)CNC(=O)C1CCCCC1	-0.2%	x	-7.1	-31.4*	-0.2%	0.1
Cc1ccccc1NC(=O)c1c(C)oc2ccc(O)c(CN3CCOCC3)c12	x	x	2.9	-2.8	x	2.3
Cn1c(N)c(C(=O)COC(=O)/C=C/c2cccc(Br)c2)c(=O)n(C)c1=O	-8.8%	x	-1.3	-32.8*	-0.8%	4.5
CCS(=O)(=O)Nc1cccc(C2=NN(C(C)=O)C(c3cccs3)C2)c1 (stereo not drawn)	-0.2%	0.7%	-2.8	-47.0*	0.7%	2.7
COc1cc(C2C3=C(CC(c4ccco4)CC3=O)Nc3ccccc3N2C(C)=O)cc(OC)c1OC (stereo not drawn)	-6.4%	0.5%	-0.1	-4.4	-8.1%	1.3
CCOC(=O)c1ccc2[nH]c(CSc3nnc(-c4cccc(F)c4)n3C)cc(=O)c2c1	x	x	0.7	-16.2	x	-0.8

High-throughput results from PubChem.
